{"source": "PubChem BioAssay", "key": {"[1]": {"experiment": "HepG2 liver cancer cell viability effects, profiling panel, resazurin fluorescence, 24 h, PK04 Diversity Set (AID 1172); further: test concentration not given here", "conditions": "higher = more signal"}, "[2]": {"experiment": "basal S. cerevisiae growth modulation, no modifier, primary screen, OD600, strain BY4716, 24 h, basal condition (AID 1173)", "conditions": "OD600, 24 h, higher = more signal, called active from +8 up or from −8 down"}, "[3]": {"experiment": "MM1S myeloma cell viability, profiling panel, resazurin fluorescence, basal, 24 h, PK04 Diversity Set (AID 1174);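 further: MM1S multiple myeloma cell line; test concentration not given here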", "conditions": "higher = more signal, called active from +8 up or from −8 down"}, "[4]": {"biological_target": "Dihydroorotate dehydrogenase (quinone), mitochondrial (Plasmodium falciparum (isolate 3D7)) (UniProt Q08210)", "sequence (Q08210 whole entry, looked up)": "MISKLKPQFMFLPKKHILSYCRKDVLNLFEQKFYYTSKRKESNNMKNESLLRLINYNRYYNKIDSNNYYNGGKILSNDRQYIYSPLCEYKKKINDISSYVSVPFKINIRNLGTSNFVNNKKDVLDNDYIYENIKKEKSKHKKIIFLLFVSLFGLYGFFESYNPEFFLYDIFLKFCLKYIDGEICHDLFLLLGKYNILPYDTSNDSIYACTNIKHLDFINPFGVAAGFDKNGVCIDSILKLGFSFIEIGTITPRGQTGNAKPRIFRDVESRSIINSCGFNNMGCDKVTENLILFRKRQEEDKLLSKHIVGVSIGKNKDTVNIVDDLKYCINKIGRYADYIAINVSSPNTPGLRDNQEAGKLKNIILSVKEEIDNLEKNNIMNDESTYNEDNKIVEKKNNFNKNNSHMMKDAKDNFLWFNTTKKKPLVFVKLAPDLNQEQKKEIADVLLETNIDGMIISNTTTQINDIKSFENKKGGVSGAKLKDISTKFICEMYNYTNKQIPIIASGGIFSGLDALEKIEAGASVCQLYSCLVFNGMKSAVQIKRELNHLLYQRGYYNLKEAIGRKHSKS", "experiment": "PfDHODH enzyme inhibitors, primary screen, biochemical, C-terminal His tag, absorbance 600 nm (AID 1175);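 further: recombinant parasite enzyme with a five histidine tag at its C terminus; test concentration not given here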", "conditions": "DCIP absorbance 600 nm, higher = more signal, called active from +8 up or from −8 down"}, "[5]": {"experiment": "P. aeruginosa biofilm formation inhibitors, primary screen, strain PAO1, LB-PBS medium, absorbance 600 nm (AID 1176); further: test concentration not given here", "conditions": "P. aeruginosa PAO1 growth/biofilm, A600, 12 h; higher = more signal"}, "[6]": {"experiment": "S. cerevisiae RM11-1a growth modifiers, primary screen, strain RM11-1a, OD600, basal, 24 h (AID 1177);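 further: cultures grown under basal conditions with no added stressor; test concentration not given here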", "conditions": "OD600, 24 h, higher = more signal, called active from +8 up or from −8 down"}, "[7]": {"experiment": "E. coli acrAB mutant growth effects, primary screen, E. coli filamentation inducers, strain DRC39, OD650, 24 h (AID 1178);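 further: growth measured as culture turbidity by optical density at 650 nm; test concentration not given here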", "conditions": "higher = more signal, called active from +8 up or from −8 down"}, "[8]": {"experiment": "E. coli acrAB mutant growth effects, primary screen, E. coli filamentation inducers, strain DRC39, OD650, 48 h (AID 1179);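 further: screen aims at cell division blockers that make cells filament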", "conditions": "E. coli DRC39 delta-acrAB growth, higher = more signal, called active from +8 up or from −8 down"}, "[9]": {"experiment": "RPMI8226 myeloma cell viability, profiling panel, resazurin fluorescence, basal, 24 h, PK04 Diversity Set (AID 1180);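 further: RPMI8826 multiple myeloma cell line at 5000 cells per well; test concentration not given here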", "conditions": "higher = more signal"}, "[10]": {"biological_target": "E3 ubiquitin-protein ligase XIAP (Homo sapiens) (UniProt P98170)", "sequence (P98170 whole entry, looked up)": "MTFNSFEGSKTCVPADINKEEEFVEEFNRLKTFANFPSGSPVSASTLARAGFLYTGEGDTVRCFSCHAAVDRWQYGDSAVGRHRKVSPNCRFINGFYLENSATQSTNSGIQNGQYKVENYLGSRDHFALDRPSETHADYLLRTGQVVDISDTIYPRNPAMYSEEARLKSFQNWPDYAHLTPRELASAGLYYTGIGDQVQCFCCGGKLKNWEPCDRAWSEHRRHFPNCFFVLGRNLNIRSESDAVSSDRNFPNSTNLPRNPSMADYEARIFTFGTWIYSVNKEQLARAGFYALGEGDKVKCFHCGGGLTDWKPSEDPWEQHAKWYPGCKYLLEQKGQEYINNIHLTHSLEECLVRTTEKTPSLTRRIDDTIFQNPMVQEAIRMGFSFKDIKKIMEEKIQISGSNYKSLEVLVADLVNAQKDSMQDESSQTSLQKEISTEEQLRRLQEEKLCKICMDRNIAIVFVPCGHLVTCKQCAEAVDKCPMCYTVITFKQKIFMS", "experiment": "XIAP binders, primary screen, biophysical, small-molecule microarray, fluorescence 635 nm (AID 1181);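 further: score merges 667 nm emission and signal to noise over triplicate slides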", "conditions": "small-molecule microarray binding, higher = more signal"}}, "note": "The source made the active and inactive calls. Unless noted, how the calls were made is not given here."}
{"compound": "O=C1C2C=CC(C(O)c3ccccn3)N(Nc3ccc([N+](=O)[O-])cc3)C2C(=O)N1c1ccccc1", "note": "(stereo not given)", "values": [{"measurement": "z-score", "setting": "[1]", "value": -0.534}, {"measurement": "z-score", "setting": "[2]", "value": "0.512 (inactive)"}, {"measurement": "z-score", "setting": "[3]", "value": "-0.494 (inactive)"}, {"measurement": "composite z-score", "setting": "[4]", "value": "0.128 (inactive)"}, {"measurement": "z-score", "setting": "[5]", "value": "1.17 (inactive)"}, {"measurement": "z-score", "setting": "[6]", "value": "-0.841 (inactive)"}, {"measurement": "z-score", "setting": "[7]", "value": "-0.63 (inactive)"}, {"measurement": "z-score", "setting": "[8]", "value": "-0.462 (inactive)"}, {"measurement": "z-score", "setting": "[9]", "value": -1.03}, {"measurement": "composite z-score", "setting": "[10]", "value": 0.359}]}
{"compound": "C=C(COC)/C(=C/C[C@@H](OC(C)=O)c1cccc(OCCO)c1)c1cnc2ccccc2c1", "values": [{"measurement": "z-score", "setting": "[1]", "value": -0.469}, {"measurement": "z-score", "setting": "[2]", "value": "-7.06 (inactive)"}, {"measurement": "z-score", "setting": "[3]", "value": "-0.732 (inactive)"}, {"measurement": "composite z-score", "setting": "[4]", "value": "-7.29 (inactive)"}, {"measurement": "z-score", "setting": "[5]", "value": "0.203 (inactive)"}, {"measurement": "z-score", "setting": "[6]", "value": "0.179 (inactive)"}, {"measurement": "z-score", "setting": "[7]", "value": "-0.672 (inactive)"}, {"measurement": "z-score", "setting": "[8]", "value": "-0.303 (inactive)"}, {"measurement": "z-score", "setting": "[9]", "value": -0.311}, {"measurement": "composite z-score", "setting": "[10]", "value": 0.133}]}
{"compound": "O=C1OC[C@@H](c2ccccc2)n2cc(/C=C/c3ccccc3)cc21", "values": [{"measurement": "z-score", "setting": "[1]", "value": -0.295}, {"measurement": "z-score", "setting": "[2]", "value": "-2.5 (inactive)"}, {"measurement": "z-score", "setting": "[3]", "value": "0.539 (inactive)"}, {"measurement": "composite z-score", "setting": "[4]", "value": "-2.31 (inactive)"}, {"measurement": "z-score", "setting": "[5]", "value": "-0.353 (inactive)"}, {"measurement": "z-score", "setting": "[6]", "value": "0.561 (inactive)"}, {"measurement": "z-score", "setting": "[7]", "value": "-0.0891 (inactive)"}, {"measurement": "z-score", "setting": "[8]", "value": "-0.733 (inactive)"}, {"measurement": "z-score", "setting": "[9]", "value": -0.302}, {"measurement": "composite z-score", "setting": "[10]", "value": -0.286}]}
{"compound": "COc1ccc(-c2cc3c(c(CCc4ccccc4)n2)[Si](C(C)C)(C(C)C)O[C@H]3c2ccccc2)cn1", "values": [{"measurement": "z-score", "setting": "[1]", "value": -0.166}, {"measurement": "z-score", "setting": "[2]", "value": "0.871 (inactive)"}, {"measurement": "z-score", "setting": "[3]", "value": "0.694 (inactive)"}, {"measurement": "composite z-score", "setting": "[4]", "value": "-0.575 (inactive)"}, {"measurement": "z-score", "setting": "[5]", "value": "0.726 (inactive)"}, {"measurement": "z-score", "setting": "[6]", "value": "0.868 (inactive)"}, {"measurement": "z-score", "setting": "[7]", "value": "-1.19 (inactive)"}, {"measurement": "z-score", "setting": "[8]", "value": "-0.893 (inactive)"}, {"measurement": "z-score", "setting": "[9]", "value": -0.555}, {"measurement": "composite z-score", "setting": "[10]", "value": -0.12}]}
{"compound": "COc1cccc(C)c1NC(=O)O[C@H]1[C@H](OC(=O)Nc2ccc3c(c2)OCO3)[C@H](OC(=O)Nc2ccc3c(c2)OCO3)[C@@H](OC)O[C@@H]1CO", "values": [{"measurement": "z-score", "setting": "[1]", "value": -0.73}, {"measurement": "z-score", "setting": "[2]", "value": "1.27 (inactive)"}, {"measurement": "z-score", "setting": "[3]", "value": "-0.494 (inactive)"}, {"measurement": "composite z-score", "setting": "[4]", "value": "-0.713 (inactive)"}, {"measurement": "z-score", "setting": "[5]", "value": "0.606 (inactive)"}, {"measurement": "z-score", "setting": "[6]", "value": "1.6 (inactive)"}, {"measurement": "z-score", "setting": "[7]", "value": "0.84 (inactive)"}, {"measurement": "z-score", "setting": "[8]", "value": "-0.0834 (inactive)"}, {"measurement": "z-score", "setting": "[9]", "value": -0.708}, {"measurement": "composite z-score", "setting": "[10]", "value": 1.64}]}
{"compound": "CN(C)CCCC[C@@H]1NC(=O)[C@H]2C[C@@H](C(=O)NCCCCCCNC(=O)CS)[C@@H](c3cccc(OCCO)c3)N2C1=O", "values": [{"measurement": "z-score", "setting": "[1]", "value": -0.27}, {"measurement": "z-score", "setting": "[2]", "value": "-0.587 (inactive)"}, {"measurement": "z-score", "setting": "[3]", "value": "-0.956 (inactive)"}, {"measurement": "composite z-score", "setting": "[4]", "value": "-0.237 (inactive)"}, {"measurement": "z-score", "setting": "[5]", "value": "0.463 (inactive)"}, {"measurement": "z-score", "setting": "[6]", "value": "-0.511 (inactive)"}, {"measurement": "z-score", "setting": "[7]", "value": "0.329 (inactive)"}, {"measurement": "z-score", "setting": "[8]", "value": "0.0044 (inactive)"}, {"measurement": "z-score", "setting": "[9]", "value": -0.713}, {"measurement": "composite z-score", "setting": "[10]", "value": -0.177}]}
